Among the data in PubChem BioAssay AID1903 (Southern Research Specialized Biocontainment Screening …, 2009) are inhibition values, retold here.

Where “and” joins values, the source holds several entries; their conditions need not be identical. Equal values may be shown once. The whole screen tested about 310,000 compounds, of which about 1,200 (0.39%) were called active. The list is a sample of the results. Entries with a potency or affinity are not part of this list. Unmarked numbers belong to inactive results. How the calls were made is not given here.

The target of the assay is Large T antigen (Simian virus 40) (UniProt P03070). The assay is described as follows: SV40 large T antigen inhibitors, biochemical (AID 1903). The settings on record: SV40 large T antigen ATPase/helicase inhibition assay; at 20 µM; stronger effect = higher value.
Large T antigen (Simian virus 40), sequence (P03070 whole entry, looked up): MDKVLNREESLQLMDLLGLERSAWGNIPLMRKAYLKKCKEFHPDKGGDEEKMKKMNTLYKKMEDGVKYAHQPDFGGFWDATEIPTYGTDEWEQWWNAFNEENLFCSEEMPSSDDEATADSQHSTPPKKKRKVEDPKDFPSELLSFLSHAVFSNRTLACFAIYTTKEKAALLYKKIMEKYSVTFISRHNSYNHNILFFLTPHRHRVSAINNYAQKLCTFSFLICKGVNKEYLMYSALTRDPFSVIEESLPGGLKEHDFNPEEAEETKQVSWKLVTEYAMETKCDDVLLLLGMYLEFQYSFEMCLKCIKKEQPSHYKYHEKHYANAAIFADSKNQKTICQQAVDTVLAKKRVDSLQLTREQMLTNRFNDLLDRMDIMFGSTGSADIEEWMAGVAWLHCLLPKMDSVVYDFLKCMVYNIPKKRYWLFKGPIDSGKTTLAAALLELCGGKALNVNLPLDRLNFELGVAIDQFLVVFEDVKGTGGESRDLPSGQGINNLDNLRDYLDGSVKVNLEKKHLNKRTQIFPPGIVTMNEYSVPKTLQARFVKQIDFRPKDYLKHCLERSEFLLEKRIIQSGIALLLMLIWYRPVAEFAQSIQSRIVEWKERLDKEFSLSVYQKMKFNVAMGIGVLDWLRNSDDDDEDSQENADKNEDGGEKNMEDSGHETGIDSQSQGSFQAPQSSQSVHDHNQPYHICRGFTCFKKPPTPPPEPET
What is called inhibition is the change of the read-out against control, counted positive when it falls. On to `O/N=C/c1ccc2ccccc2c1`, for which the inhibition was 70.8%. With `CCOc1ccc(N=Cc2ccc3ccccc3c2)cc1`, the inhibition is 21.9%. On to `COc1ccc(S(=O)(=O)N(C)c2ccc(OC(=O)C(C)Oc3ccc(F)cc3)cc2)cc1` (stereo not drawn), for which the inhibition was 13%. As to `N/C(=N\N=C\c1ccc2c(c1)OCO2)c1nonc1N`, the inhibition is 7.74%. Next, `Cc1cc(=O)oc2c(CN3CCCC3)c(O)ccc12`: 4.61%; `Cc1cc(=O)oc2c(CN(CC(C)C)CC(C)C)c(O)ccc12`: 15.8%; `COc1ccc(CCN2C(=NC(=O)CC(C)C)SC3CS(=O)(=O)CC32)cc1` (stereo not drawn): 0.43%. Next, `CCCOc1ccc(/C=N/NC(=O)c2nnn(-c3nonc3N)c2-c2cccs2)cc1OC`: 10.3%; `COc1cc(/C=N/NC(=S)Nc2cccc(C(=O)O)c2)cc(OC)c1OC`: 5.01%; `O=C(CNC(=O)c1cccc(F)c1)N/N=C/c1cccc([N+](=O)[O-])c1`: 16.8%. Next, `COc1cccc(/C=N/NC(=O)c2cccs2)c1`: -1.95%. As to `COc1cc(/C=N/NC(=O)c2cccs2)ccc1OCc1ccccc1`, the inhibition is -0.01%. `COc1ccc(/C=N/NC(=S)Nc2cccc(C(=O)O)c2)cc1OC`: the inhibition is 19.3%.

With `COc1ccc(/C=N/NC(=O)c2nnn(-c3nonc3N)c2-c2cccs2)cc1OC`, the inhibition was 7.55%. In the case of `COc1cc(/C=N/NC(=O)c2cccc([N+](=O)[O-])c2)cc(OC)c1O` it was 20.1%. Consider `COc1cc(OC)c(C(=O)NCC2CCCO2)cc1OC` (stereo not drawn), for which the inhibition was -5.36%. Next, `CS(=O)(=O)N1CCCC(C(=O)Nc2ccccc2F)C1` (stereo not drawn): 1.68%; `O=C(O)c1cccc(NC(=O)c2ccccc2NC(=O)c2ccccc2F)c1`: 9%; `Cc1ccc(NC(=O)CN(C)CC(=O)Nc2ccccc2C#N)cc1`: 8.84%. Next, `CC(Oc1ccc(Br)cc1)C(=O)O/N=C(\N)c1ccncc1` (stereo not drawn): 2.31%; `COc1cccc(C(=O)C2CCCN(Cc3cn(C)nc3-c3ccccc3)C2)c1` (stereo not drawn): -3.2%. Next, `COc1cc2[nH]c(-c3cccc(F)c3)cc(=O)c2cc1OC`: 16.1%. Consider `CN(CC(=O)Nc1ccc(S(N)(=O)=O)cc1)Cc1ccccc1F`, for which the inhibition was 4.84%. Next, `COc1ccc(/C=N/NC(=O)c2cccc([N+](=O)[O-])c2)cc1OC`: 22.1%; `COc1ccc(/C=N/NC(=O)c2cnccn2)cc1O`: 26.2%. With `COc1cc(/C=N/NC(=O)c2ccccc2O)ccc1OCC(=O)Nc1ccccc1`, the inhibition was 13.3%.

Turning to `O=C(CC1SC(=O)NC1=O)Oc1ccc(/C=N/NC(=O)c2ccccc2O)cc1` (stereo not drawn), the inhibition was 48.3%. In the case of `COc1ccc(/C=N/NC(=O)c2cccc([N+](=O)[O-])c2)cc1O` it was 29.7%. Take `COc1cc(/C=N/NC(=O)c2cnccn2)cc(OC)c1OC`: the inhibition was -1.61%. Consider `COc1ccc(/C=N/NC(=O)C2COc3ccccc3O2)cc1OC` (stereo not drawn), for which the inhibition is -1.14%. `COc1cc(/C=N\NC(=O)C2COc3ccccc3O2)cc(OC)c1O` (stereo not drawn): the inhibition was 37.5%. Next, `N#CCc1c(C#N)c(N)nc(N2CCOCC2)c1C#N`: 5.53%; `CN(Cc1ccccc1)S(=O)(=O)c1ccc(NC(=O)c2ccccc2C(=O)O)cc1`: 4.64%.

For the molecule `Cc1ccc(Cn2cnc3sc4c(c3c2=O)CCC4)c(C)c1`, the inhibition is 9.2%. Next, `O=C(N/N=C\C=C\c1ccc2c(c1)OCO2)C1COc2cc3ccccc3cc2O1` (stereo not drawn): 7.25%; `COc1ccc(C(=O)Nc2cc(C)on2)cc1OC`: 4.7%; `O=C(O)c1sccc1Oc1ccc(NS(=O)(=O)c2ccccc2)cc1`: 9.58%. In the case of `O=C(OCc1nc2ccccc2[n+]([O-])c1C(=O)c1ccccc1)c1cccs1` it was 8.13%. In the case of `COc1cc(/C=N/NC(=O)c2cc(C3CC3)[nH]n2)cc(OC)c1OC` it was 8.67%. Turning to `COc1cc(C(=O)N/N=C/c2ccc(OC(=O)c3ccccc3)c(OC)c2)ccc1O`, the inhibition is 23.2%.

As to `CCOc1cc(/C=N/NC(=O)c2c(-c3ccccc3)noc2C)ccc1O`, the inhibition was 34.1%.

Regarding `COc1cc(/C=N/NC(=O)c2cc[n+]([O-])cc2)ccc1O`, the inhibition is 27.9%. `COc1ccc(/C=N/NC(=O)c2cc(C3CC3)[nH]n2)cc1OC`: the inhibition was 11.7%. Next, `CCOc1ccc(/C=N/N(C)c2ccccc2)cc1OC`: 3.32%.

As for `COc1cc(/C=N/NC(=O)c2c(-c3ccccc3)noc2C)cc(OC)c1OC`, the inhibition is 0.27%. For the molecule `COc1cc(/C=N/N(c2ccccc2)c2ccccc2)ccc1O`, the inhibition was 18.7%.

As for `Cc1c(NS(=O)(=O)c2ccc(Br)s2)c(=O)n(-c2ccccc2)n1C`, the inhibition is 3.2%. Next, `O=C(NCCc1ccco1)c1cc(COc2cccc(C(F)(F)F)c2)on1`: 29.7%; `CCc1ccc(CN2CCC(n3nccc3NC(=O)Cc3ccccc3)CC2)o1`: 13.5%; `Cc1ccc(N(CC(=O)N/N=C/c2cccc(Br)c2)S(C)(=O)=O)cc1`: 9.07%. Next, `CC(C)(C)c1cc(C(=O)N/N=C/c2ccccc2O)n(-c2ccccc2)n1`: 19.8%; `COc1cc(/C=N/NC(=O)c2cccc(C(=O)N/N=C/c3ccc(O)c(OC)c3)n2)ccc1O`: -2.1%. On to `Cc1cc(C)n2nc(C(=O)N/N=C/c3ccc(Cl)cc3)nc2n1`, for which the inhibition was 6.6%. Next, `COc1cc(/C=N/NC(=O)c2cc3ccccc3[nH]2)ccc1O`: 27.5%. In the case of `CC(C)(C)c1cc(C(=O)N/N=C/c2ccc(F)cc2)n(-c2ccccc2)n1` it was -0.35%. In the case of `COc1ccc(OC)c(/C=N\NC(=O)c2c(C)nc3cc(C)ccn23)c1` it was 11.2%; in that of `CCOc1cc(/C=N\NC(=O)c2c(C)nc3ccccn23)ccc1O`, 35%. In the case of `Cc1ccc(/C=N/NC(=O)c2nc3nc(C)cc(C)n3n2)cc1`, the inhibition was 22.5%. Next, `COc1ccc(S(=O)(=O)N2CCCC(C(=O)NCCC(C)C)C2)cc1` (stereo not drawn): 5.62%; `Cc1cccc(NC(=O)c2cc(-c3cc(C)c(C)cc3O)n[nH]2)c1`: 4.66%; `CCOC(=O)Cc1c(C)nc(SC)[nH]c1=O`: 1.67%. In the case of `Cc1nn(C)c(Oc2ccccc2)c1CCNC(=O)CCl` it was -0.24%; in that of `COc1cccc(OC)c1C(=O)Nc1ccc(S(=O)(=O)Nc2cc(C)nc(C)n2)cc1`, 20.7%. As for `COc1ccc(N(CC(=O)NCc2ccncc2)S(=O)(=O)c2ccccc2[N+](=O)[O-])c(OC)c1`, the inhibition was 2.38%.

For `COc1ccc(/C=N/NC(=O)c2ccc3nc[nH]c3c2)cc1OC`, the inhibition was 3.44%. In the case of `COc1cc(/C=N/NC(=O)c2ccc3nc[nH]c3c2)cc(OC)c1OC` it was 8.71%; in that of `COCCSc1nc2c(c(=O)[nH]c(=O)n2C)n1CCCc1ccccc1`, 3.03%.

As to `Cc1noc(C)c1COC(=O)c1cccnc1SCC(=O)Nc1ccc2c(c1)OCO2`, the inhibition was 2.06%. Next, `Cc1ccccc1Cn1cnc2c(NS(C)(=O)=O)c(C)c(C)cc21`: 0.14%; `Cc1c(Cl)cccc1N=C(N)N=C(N)N`: 13.8%. Next, `NC(N)=N/N=C/c1c(Cl)cccc1Cl`: 21.2% and 9.2%; `COc1cc(/C=N/N=C2/NC(=O)C(c3ccccc3)S2)ccc1O` (stereo not drawn): 30.9%; `COc1ccc(O)c(/C=N/N=C2/C(=O)Nc3ccccc32)c1`: 12.5%. Regarding `Cc1ccsc1/C=N/N=C1\C(=O)Nc2ccccc21`, the inhibition was -4.81%. Next, `COc1cc(/C=N/N=C(/C(=O)c2ccccc2)c2ccccc2)cc(OC)c1O`: 15.6%; `COc1ccc(OC)c(N=C2C(=O)Nc3ccccc32)c1`: 4.71%; `O=C1Nc2ccccc2/C1=N/N=C/c1cccc(O)c1`: 13.2%.

As for `COC(=O)c1ccc(S(=O)(=O)N2C3CCC2CC(NC(=O)C2CC2)C3)cc1` (stereo not drawn), the inhibition was -2.31%.

Consider `CCCCN(CCCC)CCCNC(=O)C12CN(Cc3ccccc3)CC1C(c1cccc([N+](=O)[O-])c1)=NO2` (stereo not drawn), for which the inhibition is 6.72%. Turning to `Cc1cc(NCc2ccccc2)n2ncc(-c3ccccc3)c2n1`, the inhibition is 3.96%. Next, `CC(=O)OC[C@H]1O[C@@H](O/N=C/C[C@@H]2C=C[C@H](OC(C)=O)[C@@H](COC(C)=O)O2)[C@H](OC(C)=O)[C@@H](OC(C)=O)[C@@H]1OC(C)=O`: 7.46%; `Cc1cc(NC(=O)C(C)SCC(=O)Nc2ccc(SC(F)F)cc2)no1` (stereo not drawn): 15.7%. Next, `Cc1ccc(C(=O)Cc2cc3ccccc3oc2=O)c(C)c1`: 9.25%; `Oc1ccc(-c2nc3ccccc3s2)c(O)c1`: 21%.

For `O=S(=O)(O)c1cc(O)ccc1O`, the inhibition was 25.8%. Take `O=C(Cc1ccccc1)NCc1cccnc1`: the inhibition was 5.27%. In the case of `CC(OC(=O)Cc1n[nH]c(=O)c2ccccc12)C(=O)Nc1cccc([N+](=O)[O-])c1` (stereo not drawn) it was 8.17%; in that of `COC(=O)c1cc(NS(=O)(=O)c2ccc(Cl)c(N3C(=O)c4ccc(C(=O)O)cc4C3=O)c2)cc(C(=O)OC)c1`, 11.3%; in that of `CCN1C(=O)C2(C(C(=O)c3cc4ccccc4o3)=C(O)C(=O)N2CCCN2CCOCC2)c2ccccc21` (stereo not drawn), 16.1%. Next, `CCN1C(=O)C2(C(C(=O)c3ccc(C)o3)=C(O)C(=O)N2CCCN(C)C)c2ccccc21` (stereo not drawn): 27.5%; `CCC(=O)Nc1ccc(C(=O)NNC(=O)c2cccc(C)c2)cc1`: 5.14%. In the case of `COc1cc(/C=C/c2ccc3cccc(O)c3n2)c(Br)cc1O` it was 0.04%. With `COc1cccc2c1-c1c(O)cccc1C2=O`, the inhibition is 9.33%.
